The other results are listed elsewhere or left out. Unmarked numbers belong to inactive results. Calls of active or inactive are those of the source.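 How the source made its calls: active means inhibition above the campaign cutoff, the mean of compounds within control limits plus 3 SD (cut at about 14% in these data); inactive means the rest.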

The target in this assay is Fibrinogen beta chain (Homo sapiens) (UniProt P02675). In words: inhibitors of Tn7 peptide binding to fibrin DD(E), confirmation, biochemical, fluorescence polarization, human fibrin, Tn7 probe (AID 720628).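 Further: 100% = median FP of high control wells holding Aha-Tn7 inhibitor peptide; displacers lower polarization since freed probe rises.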 The settings on record: FP displacement of TRITC-Tn7 peptide from DD(E); at 8.3 µM; hits give high values; 0% set at plate's compound-well median. In general terms: Fluorescence polarisation rises when a labelled molecule tumbles more slowly, as on binding a larger partner.
Chain of Fibrinogen beta chain (Homo sapiens) (P02675 whole entry, looked up): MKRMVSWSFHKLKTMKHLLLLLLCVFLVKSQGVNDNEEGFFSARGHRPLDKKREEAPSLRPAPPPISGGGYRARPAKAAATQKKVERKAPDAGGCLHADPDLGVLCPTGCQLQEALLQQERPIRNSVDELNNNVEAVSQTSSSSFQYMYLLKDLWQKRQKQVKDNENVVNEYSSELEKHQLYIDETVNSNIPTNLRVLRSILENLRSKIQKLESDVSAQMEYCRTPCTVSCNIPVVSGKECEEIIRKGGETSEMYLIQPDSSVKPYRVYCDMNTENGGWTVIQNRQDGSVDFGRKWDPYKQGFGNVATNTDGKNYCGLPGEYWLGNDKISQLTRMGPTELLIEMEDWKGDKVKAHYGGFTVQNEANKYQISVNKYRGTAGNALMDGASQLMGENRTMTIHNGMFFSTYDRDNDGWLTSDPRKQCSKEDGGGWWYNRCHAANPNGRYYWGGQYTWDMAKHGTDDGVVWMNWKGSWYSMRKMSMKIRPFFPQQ
In the case of `Oc1ccc2ccc3cccc[n+]3c2c1`, the inhibition (as a rule, the change of the read-out against control, counted positive when it falls) was 20.3% (active). `C#CCNc1ccc(C(=O)OCC)cc1`: the inhibition was 19.9% (active). For the compound `Cc1cc2nc3c(=O)[nH]c(=O)nc-3n(C[C@H](O)[C@H](O)[C@H](O)CO)c2cc1C`, the inhibition is 53.3% (active).

Consider `COc1ccc(N=Nc2c(-c3ccc(OC)cc3)[nH]oc2=O)cc1`, for which the inhibition was -2.03%. The same measure for `CN1C(=O)c2cccc3c(N)ccc(c23)C1=O`: 30.8% (active).

Take `COc1cc(C(=S)N2CCOCC2)ccc1O`: the inhibition is 8.15%.

Turning to `O=C(NCc1ccccc1)c1cccc(NC(=O)C2CCCCC2)c1`, the inhibition is 4.29%. `COc1cccc(N2CC(NS(=O)(=O)c3cccs3)CC2=O)c1` (configuration not stated): the inhibition was 0.77%. For the compound `O=C(/C=C/c1ccccc1[N+](=O)[O-])NCC1CCCO1` (configuration not stated), the inhibition was 9.76%. As for `O=C(CSc1nnc(-c2ccccn2)n1-c1ccc(Cl)cc1)Nc1ccccc1-c1ccccc1`, the figure is 2.95%; as for `CCOc1ccc(Nc2oc(Cc3ccccc3)nc2C#N)cc1`, -1.34%. As for `Cc1nn(C)cc1N1C(=O)c2cccc3c(N)ccc(c23)C1=O`, the figure is 12.5%. As for `O=C(COC(=O)c1ccc([N+](=O)[O-])cc1Cl)NC(=O)c1ccccc1`, the inhibition is 2.79%. With `Cc1cc2nc3c(=O)n(Cc4ccccc4)c(=O)[nH]c3nc2cc1N`, the inhibition is -4.02%. As to `Cc1nnc2n1N=C(c1ccc3c(c1)NC(=O)CO3)CS2`, the inhibition is -7.07%. For `Cn1c(CC(=O)NNC(=O)c2ccccc2F)nc2ccccc21`, the inhibition is 4.13%.

Regarding `CN1c2ccc(C=O)c3c(C=O)ccc(c23)N(C)C1(C)C`, the inhibition was 1.94%.
